This note sets out measurements from the supplement of paper PMC8728848.

Experiment in all cases: glycan array binding signal (z-score within array); higher = stronger binding
Holding throughout (settings): glycan notation: IUPAC condensed, linker removed

In one assay the target is Fuc(a1-2)Gal(b1-3)GalNAc. The method in brief:
(§1)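 Negative Z-scores can be read as non-binding. The Z-score is calculated within each array and then averaged across arrays of one protein sequence at different concentrations or buffers and across linkers. Arrays, 3228 in all, were curated from the Consortium for Functional Glycomics database and kept only where the protein sequence was available.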

The target of a further assay is Fuc(a1-2)Gal(b1-4)GlcNAc. The procedure, abridged: as §1
Assay [1] deals with Fuc(a1-2)Gal(b1-4)GlcNAc(b1-3)Gal(b1-4)GlcNAc. The method in brief:
as §1

Assay [2] addresses Fuc(a1-2)[Gal(a1-3)]Gal(b1-4)[Fuc(a1-3)]GlcNAc. The method in brief:
as §1

For assay [3], the target named is Gal(b1-3)GalNAc(b1-4)Gal(b1-4)Glc. The method in brief: as §1
For assay [4], the target named is Gal(b1-3)[Fuc(a1-4)]GlcNAc(b1-3)Gal(b1-4)GlcNAc. The method in brief: as §1
The next assay deals with Gal(b1-4)Glc. The procedure, abridged: as §1
Assay [5] deals with Gal(b1-4)GlcNAc(b1-3)Gal(b1-4)Glc. The procedure, abridged: as §1
The target in assay [6] is Gal(b1-4)GlcNAc(b1-3)Gal(b1-4)GlcNAc(b1-3)Gal(b1-4)GlcNAc. The method in brief: as §1
Assay [7] addresses Gal(b1-4)GlcNAc(b1-3)GalNAc. The method in brief: as §1
The target of assay [8] is GlcNAc(b1-4)GlcNAc(b1-4)GlcNAc(b1-4)GlcNAc(b1-4)GlcNAc(b1-4)GlcNAc. The procedure, abridged: as §1
Assay [9] addresses Neu5Ac(a2-3)Gal(b1-3)[Fuc(a1-4)]GlcNAc(b1-3)Gal(b1-4)[Fuc(a1-3)]GlcNAc. The method in brief: as §1
The target of assay [10] is Neu5Ac(a2-3)GalNAc(b1-4)GlcNAc. The method in brief:
as §1

Assay [11] has as its target Neu5Ac(a2-6)Gal(b1-4)GlcNAc(b1-3)Gal(b1-4)[Fuc(a1-3)]GlcNAc(b1-3)Gal(b1-4)[Fuc(a1-3)]GlcNAc. The procedure, abridged:
as §1

The target in assay [12] is Neu5Gc(a2-3)Gal(b1-3)[Fuc(a1-4)]GlcNAc. The method in brief: as §1
For another assay, the target named is Neu5Gc(a2-3)Gal(b1-4)Glc. The procedure, abridged:
as §1

Assay [13] deals with Fuc(a1-2)Gal(b1-3)GalNAc(b1-4)[Neu5Ac(a2-3)]Gal(b1-4)Glc. The procedure, abridged: as §1
For assay [14], the target named is Fuc(a1-2)Gal6S(b1-4)GlcNAc. The procedure, abridged: as §1
Assay [15] addresses Fuc(a1-3)[Gal(b1-4)]GlcNAc(b1-4)Gal(b1-4)[Fuc(a1-3)]GlcNAc(b1-4)Gal(b1-4)[Fuc(a1-3)]GlcNAc. The method in brief:
as §1

Assay [16] concerns the target Fuc(a1-3)[Gal(b1-4)]GlcNAc6S. The procedure, abridged:
as §1

For assay [17], the target named is Fuc(a1-3)[GalNAc(b1-4)]Gal(b1-4)GlcNAc. The procedure, abridged: as §1
The target in assay [18] is Gal(a1-3)Gal(b1-4)[Fuc(a1-3)]GalNAc. The procedure, abridged: as §1
The target in a further assay is Gal3S(b1-4)GlcNAc6S. The method in brief:
as §1

The target of the next assay is Gal6S(b1-4)Glc6S. The method in brief:
as §1

Another assay has as its target Gal6S(b1-4)GlcNAc. The method in brief:
as §1

The next assay addresses Glc(b1-6)Glc. The procedure, abridged: as §1
Assay [19] has as its target GlcNAc(a1-6)Gal(b1-4)GlcNAc. The procedure, abridged: as §1
Assay [20] deals with GlcNAc(b1-3)Gal(b1-4)GlcNAc(b1-3)Gal(b1-4)GlcNAc. The procedure, abridged:
as §1

Assay [21] concerns the target GlcNAc(b1-3)[GlcNAc(b1-6)]GlcNAc. The method in brief: as §1
The target in assay [22] is GlcNAc(b1-4)Gal(b1-4)GlcNAc. The procedure, abridged: as §1
For assay [23], the target named is GlcNAc(b1-4)[GlcNAc(b1-6)]GalNAc. The method in brief:
as §1

The next assay deals with Kdn(a2-3)Gal(b1-4)GlcNAc. The procedure, abridged:
as §1

The target in assay [24] is Man(a1-2)Man(a1-2)Man(a1-3)[Man(a1-2)Man(a1-6)[Man(a1-3)]Man(a1-6)]Man(b1-4)GlcNAc(b1-4)GlcNAc. The method in brief:
as §1

For assay [25], the target named is Neu5Ac(a2-3)Gal(b1-3)GlcNAc. The method in brief: as §1
The target in assay [26] is Neu5Ac(a2-3)Gal(b1-4)[Fuc(a1-3)]GlcNAc(b1-3)Gal(b1-4)GlcNAc. The procedure, abridged: as §1
For assay [27], the target named is Neu5Ac(a2-8)Neu5Ac(a2-8)Neu5Ac(a2-3)[GalNAc(b1-4)]Gal(b1-4)Glc. The method in brief:
as §1

Assay [28] addresses Neu5Gc(a2-3)Gal(b1-4)GlcNAc. The method in brief: as §1

This is one part of a sample in which the strongest signals are shown more often than they occur.

B1: STA (Solanum tuberosum), Q9S8M0 (protein)
chain: NASPPSPSPLPYPQCGMKKGGGKCIKTGECCSIWGWCGTTNAYCSPGYCQKQCPGPYPEGRCGWQANGKSCPTGTGQCCSNGGWCGTTSDYCASKNCQSQCKLPSPPPPPPPPSPPPPSPPSPPPPSPPPPPPPSPPPPSPPPPSPSPPPPPASPPPPPPALPYPQCGIKKGGGKCIKTGECCSIWGWCGTTNAYCSPGYCQKQCPGPYPEGRCGWQANGKSCPTGTGHCCSNAGWCGTTSDYCAPVNCQAQCNTTTLTSPIKNRMRGIESFMLNVV
In the case of B1, the “glycan array binding signal (z-score)” value in the assay with Fuc(a1-2)Gal(b1-3)GalNAc is -0.582; with Fuc(a1-2)Gal(b1-4)GlcNAc, 2.12; in assay [1], 2.12; in assay [2], -0.593; in [3], -0.595; in [4] it was -0.584. The “glycan array binding signal (z-score)” value with Gal(b1-4)Glc was -0.586; in assay [5], 1.35; in assay [6], 2.26; in [7], -0.564; in assay [8] it was 2.18; in assay [9], -0.589. For the same molecule, the “glycan array binding signal (z-score)” value in assay [10] was 2.22; in [11], -0.578; in assay [12], -0.58; with Neu5Gc(a2-3)Gal(b1-4)Glc it was -0.591.

B2: KCR (Mus musculus), P70194 (protein)
chain: MKEAELNRDMARYCTDNQCVSLQPQGLGPKSAALMAPRTLRHVQVILALMVVTVIFSLLALFVVASQPWRPEWNKEPPSLLLRGSNNSGHDNHSQFVRETEMQVAIQRLRDYEENSSSCHKEVQILKYQMDNVSSLVQLLGSHLEDVNADILQTKDVLKESGALALETQALRSSLEVASADIHSLRGDLEKANAMTSQTRGLLKSSTENTSAELHVLGRGLEEAQSEIQALRGSLQSANDLSSQTQGFLQHSMDNISAQIQTVRDGMERAGEKMNSLKKELETLTAQTQKANGHLEQTDAQIQGLKAELKSTSSLNSRIEVVNGQMKDASRELQTLRRDLSDVSALKSNVQMLQSNLQRAKTEMQTLKADLQATKALTAKIQGEQNRLGALQEAVAAQKQEQKTQNQVLQLIAQNWKYFNGNFYYFSRDKKPWREAEKFCTSQGAHLASVTSQEEQAFLVQTTSSGDHWIGLTDQGTEGIWRWVDGTPFNNAQSKGFWGKNQPDNWRHRNGEREDCVHVRQQWNDMACGSSYPWVCKKSTGWSAARVG
For B2, the “glycan array binding signal (z-score)” value is -0.72 in the assay with Fuc(a1-2)Gal(b1-3)GalNAc; -0.426 in assay [13]; -0.635 in [1]; 0.367 in assay [14]; 4.39 in assay [15]; 3.94 in assay [16]. Further, the “glycan array binding signal (z-score)” value is 3.06 in assay [17]; 0.117 in assay [18]; 0.95 with Gal3S(b1-4)GlcNAc6S; 2.48 with Gal6S(b1-4)Glc6S; 0.769 with Gal6S(b1-4)GlcNAc; -0.566 with Glc(b1-6)Glc. The “glycan array binding signal (z-score)” value is 2.47 in assay [19]; -0.465 in assay [20]; -0.721 in assay [21]; -0.82 in assay [22]; -0.917 in [23]; -0.623 with Kdn(a2-3)Gal(b1-4)GlcNAc. Moreover, the “glycan array binding signal (z-score)” value in [24] is -0.336; in assay [25], -0.592; in assay [26], 0.119; in assay [27], 0.254; in assay [28] it was -0.288.
